# PubChem BioAssay AID1159580 (chemical genetic matrix, 2015)
# “And” between values parts separate entries of the source, which are not always exact repeats. Identical values can stand only once. In all, about 5,500 compounds went through this assay and about 2,000 (36%) were called active. Not shown: some 18% with an inconclusive outcome. Some of the results follow. Values without a mark were called inactive. Rule as the data show it: active = normalized growth mostly below about 0.91 (no sharp cut-off); inconclusive = no clear call, values can overlap the other calls; inactive = mostly above about 0.92.
# Test: chemical genetic growth profiling, strain panel (AID 1159580);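 also: tested at 20 µM; growth read once vehicle control cultures reached saturation at 30 °C; 1 = growth at the plate median or of vehicle wells; lower values mean less growth of the strain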
# Conditions: S. cerevisiae deletion strains, growth OD
smiles,measurement,setting,value
CC(=O)OC1CCC23CC1(C)CCC2C(C)(C)CC3OC(C)=O (stereo unspecified),normalized growth,"locus YAL021C, strain ccr4, stronger effect = lower value",1.04
same,normalized growth,"locus YAL026C, strain drs2, stronger effect = lower value",1.02
same,normalized growth,"locus YAL030W, strain snc1, stronger effect = lower value",0.996
same,normalized growth,"locus YBL061C, strain skt5, stronger effect = lower value",1.01
same,normalized growth,"locus YBR009C, strain hhf1, stronger effect = lower value",1.01
same,normalized growth,"locus YBR021W, strain FUR4, stronger effect = lower value",1.01
same,normalized growth,"locus YBR023C, strain chs3, stronger effect = lower value",0.981
same,normalized growth,"locus YBR171W, strain sec66, stronger effect = lower value",0.999
same,normalized growth,"locus YBR229C, strain ROT2, stronger effect = lower value",0.988
same,normalized growth,"locus YBR231C, strain swc5, stronger effect = lower value",1.02
same,normalized growth,"locus YBR279W, strain paf1, stronger effect = lower value",1.04
same,normalized growth,"locus YCL011C, strain gbp2, stronger effect = lower value",0.995
same,normalized growth,"locus YCL016C, strain dcc1, stronger effect = lower value",0.978
same,normalized growth,"locus YCL029C, strain bik1, stronger effect = lower value",1.01
same,normalized growth,"locus YCL061C, strain MRC1, stronger effect = lower value",1.01
same,normalized growth,"locus YCL069W, strain vba3, stronger effect = lower value",0.991
same,normalized growth,"locus YCR088W, strain abp1, stronger effect = lower value",0.992
same,normalized growth,"locus YDL005C, strain med2, stronger effect = lower value",0.994
same,normalized growth,"locus YDL035C, strain GPR1, stronger effect = lower value",1.01
same,normalized growth,"locus YDL040C, strain nat1, stronger effect = lower value",0.999
same,normalized growth,"locus YDL074C, strain BRE1, stronger effect = lower value",1.01
same,normalized growth,"locus YDL101C, strain DUN1, stronger effect = lower value",1.04
same,normalized growth,"locus YDL134C, strain PPH21, stronger effect = lower value",1.02
same,normalized growth,"locus YDL185W, strain tfp1, stronger effect = lower value",1.03
same,normalized growth,"locus YDL192W, strain arf1, stronger effect = lower value",0.974
same,normalized growth,"locus YDR001C, strain nth1, stronger effect = lower value",0.984
same,normalized growth,"locus YDR069C, strain doa4, stronger effect = lower value",1.01
same,normalized growth,"locus YDR101C, strain arx1, stronger effect = lower value",0.98
same,normalized growth,"locus YDR137W, strain rgp1, stronger effect = lower value",0.882
same,normalized growth,"locus YDR159W, strain sac3, stronger effect = lower value",1.03
same,normalized growth,"locus YDR162C, strain NBP2, stronger effect = lower value",0.95
same,normalized growth,"locus YDR195W, strain ref2",1.03
same,normalized growth,"locus YDR297W, strain sur2, stronger effect = lower value",1.01
same,normalized growth,"locus YDR318W, strain mcm21, stronger effect = lower value",1
same,normalized growth,"locus YDR334W, strain swr1, stronger effect = lower value",1.01
same,normalized growth,"locus YDR335W, strain msn5, stronger effect = lower value",1
same,normalized growth,"locus YDR388W, stronger effect = lower value",0.989
same,normalized growth,"locus YDR392W, strain spt3, stronger effect = lower value",0.528 (active)
same,normalized growth,"locus YDR502C, strain sam2, stronger effect = lower value",1.01
same,normalized growth,"locus YEL003W, strain gim4, stronger effect = lower value",1.03
same,normalized growth,"locus YEL037C, strain rad23, stronger effect = lower value",1.01
same,normalized growth,"locus YEL061C, strain CIN8 (second series), stronger effect = lower value",1
same,normalized growth,"locus YER015W, strain faa2, stronger effect = lower value",1.02
same,normalized growth,"locus YER016W, strain bim1, stronger effect = lower value",1
same,normalized growth,"locus YER110C, stronger effect = lower value",1.03
same,normalized growth,"locus YER111C, strain swi4, stronger effect = lower value",1.01
same,normalized growth,"locus YER155C, strain BEM2 (second series), stronger effect = lower value",0.99
same,normalized growth,"locus YER155C, strain BEM2, stronger effect = lower value",1.02
same,normalized growth,"locus YER167W, strain BCK2, stronger effect = lower value",0.997
same,normalized growth,"locus YFR010W, strain ubp6, stronger effect = lower value",1.05
same,normalized growth,"locus YGL078C, strain dbp3, stronger effect = lower value",1
same,normalized growth,"locus YGL086W, strain mad1, stronger effect = lower value",0.959
same,normalized growth,"locus YGL167C, strain pmr1, stronger effect = lower value",0.993
same,normalized growth,"locus YGL173C, strain kem1, stronger effect = lower value",1.03
same,normalized growth,"locus YGL227W, strain vid30, stronger effect = lower value",1.01
same,normalized growth,"locus YGL240W, strain doc1, stronger effect = lower value",1.01
same,normalized growth,"locus YGL248W, strain PDE1, stronger effect = lower value",1.04
same,normalized growth,"locus YGL253W, strain hxk2, stronger effect = lower value",1.02
same,normalized growth,"locus YGR078C, strain PAC10, stronger effect = lower value",0.987
same,normalized growth,"locus YGR135W, strain pre9, stronger effect = lower value",1.02
same,normalized growth,"locus YGR252W, strain gcn5, stronger effect = lower value",1.1
same,normalized growth,"locus YHR013C, strain ard1, stronger effect = lower value",1.01
same,normalized growth,"locus YHR027C, strain rpn1, stronger effect = lower value",1
same,normalized growth,"locus YHR030C, strain SLT2, stronger effect = lower value",1.01
same,normalized growth,"locus YHR079C, strain IRE1 (second series), stronger effect = lower value",0.995
same,normalized growth,"locus YHR079C, strain IRE1, stronger effect = lower value",1.01
same,normalized growth,"locus YHR094C, strain hxt1, stronger effect = lower value",0.998
same,normalized growth,"locus YHR129C, strain ARP1, stronger effect = lower value",1
same,normalized growth,"locus YHR142W, strain chs7, stronger effect = lower value",0.963
same,normalized growth,"locus YHR200W, strain rpn10, stronger effect = lower value",0.995
same,normalized growth,"locus YIL066C, strain RNR3, stronger effect = lower value",0.997
same,normalized growth,"locus YIL073C, strain SPO22, stronger effect = lower value",0.995
same,normalized growth,"locus YIL125W, strain kgd1, stronger effect = lower value",0.998
same,normalized growth,"locus YIR030C, strain dcg1, stronger effect = lower value",0.988
same,normalized growth,"locus YJL092W, strain hpr5, stronger effect = lower value",1.01
same,normalized growth,"locus YJL095W, strain BCK1 (second series), stronger effect = lower value",1.01
same,normalized growth,"locus YJL095W, strain BCK1, stronger effect = lower value",0.969 and 1.04
same,normalized growth,"locus YJL115W, strain asf1, stronger effect = lower value",1.01
same,normalized growth,"locus YJL129C, strain trk1, stronger effect = lower value",0.881
same,normalized growth,"locus YJL134W, strain LCB3, stronger effect = lower value",0.998
same,normalized growth,"locus YJL154C, strain vps35, stronger effect = lower value",1
same,normalized growth,"locus YJL164C, strain tpk1, stronger effect = lower value",1.02
same,normalized growth,"locus YJL166W, strain qcr8, stronger effect = lower value",0.993
same,normalized growth,"locus YJL168C, strain set2, stronger effect = lower value",0.985
same,normalized growth,"locus YJL187C, strain SWE1 (second series), stronger effect = lower value",1.07
same,normalized growth,"locus YJR043C, strain POL32, stronger effect = lower value",1.04
same,normalized growth,"locus YJR066W, strain TOR1, stronger effect = lower value",0.98
same,normalized growth,"locus YJR075W, strain HOC1, stronger effect = lower value",0.999
same,normalized growth,"locus YKL009W, strain mrt4, stronger effect = lower value",0.992
same,normalized growth,"locus YKL068W, stronger effect = lower value",0.972
same,normalized growth,"locus YKL085W, strain MDH1 (second series), stronger effect = lower value",0.967
same,normalized growth,"locus YKL085W, strain MDH1, stronger effect = lower value",0.967
same,normalized growth,"locus YKL160W, strain elf1, stronger effect = lower value",1
same,normalized growth,"locus YKR001C, strain vps1, stronger effect = lower value",1.01
same,normalized growth,"locus YKR026C, strain gcn3, stronger effect = lower value",0.991
same,normalized growth,"locus YKR091W, strain srl3, stronger effect = lower value",0.981
same,normalized growth,"locus YLL001W, strain dnm1, stronger effect = lower value",0.995
same,normalized growth,"locus YLL026W, stronger effect = lower value",1
same,normalized growth,"locus YLL041C, strain sdh2, stronger effect = lower value",0.994
same,normalized growth,"locus YLR027C, strain aat2, stronger effect = lower value",1.01
same,normalized growth,"locus YLR039C, strain RIC1, stronger effect = lower value",0.968
same,normalized growth,"locus YLR058C, strain SHM2, stronger effect = lower value",1.05
same,normalized growth,"locus YLR102C, strain apc9, stronger effect = lower value",1.01
same,normalized growth,"locus YLR113W, strain HOG1, stronger effect = lower value",1
same,normalized growth,"locus YLR221C, strain rsa3, stronger effect = lower value",1.01
same,normalized growth,"locus YLR258W, strain gsy2, stronger effect = lower value",1.01
same,normalized growth,"locus YLR262C, strain YPT6 (second series), stronger effect = lower value",0.961
same,normalized growth,"locus YLR262C, strain YPT6, stronger effect = lower value",0.929
same,normalized growth,"locus YLR268W, strain sec22, stronger effect = lower value",0.997
same,normalized growth,"locus YLR320W, strain mms22, stronger effect = lower value",0.959
same,normalized growth,"locus YLR342W, strain FKS1 (second series), stronger effect = lower value",1
same,normalized growth,"locus YLR342W, strain FKS1, stronger effect = lower value",0.988
same,normalized growth,"locus YLR357W, strain rsc2, stronger effect = lower value",1.07
same,normalized growth,"locus YLR370C, strain arc18, stronger effect = lower value",1.04
same,normalized growth,"locus YLR371W, strain rom2, stronger effect = lower value",0.959
same,normalized growth,"locus YLR384C, strain iki3, stronger effect = lower value",0.997
same,normalized growth,"locus YLR418C, strain cdc73, stronger effect = lower value",0.904
same,normalized growth,"locus YML016C, strain PPZ1, stronger effect = lower value",1.02
same,normalized growth,"locus YML032C, strain rad52, stronger effect = lower value",1.01
same,normalized growth,"locus YML120C, strain ndi1, stronger effect = lower value",0.965
same,normalized growth,"locus YML124C, strain tub3, stronger effect = lower value",0.99
same,normalized growth,"locus YMR058W, strain fet3, stronger effect = lower value",1.03
same,normalized growth,"locus YMR078C, strain ctf18, stronger effect = lower value",0.991
same,normalized growth,"locus YMR125W, strain sto1, stronger effect = lower value",1
same,normalized growth,"locus YMR129W, stronger effect = lower value",1
same,normalized growth,"locus YMR205C, strain PFK2, stronger effect = lower value",0.924
same,normalized growth,"locus YMR223W, strain ubp8, stronger effect = lower value",1
same,normalized growth,"locus YMR231W, strain pep5, stronger effect = lower value",1.02
same,normalized growth,"locus YMR307W, strain GAS1, stronger effect = lower value",0.976
same,normalized growth,"locus YNL067W, strain RPL9B, stronger effect = lower value",1.01
same,normalized growth,"locus YNL071W, strain lat1, stronger effect = lower value",0.836 (active)
same,normalized growth,"locus YNL153C, strain GIM3, stronger effect = lower value",1.03
same,normalized growth,"locus YNL183C, strain NPR1, stronger effect = lower value",0.974
same,normalized growth,"locus YNL209W, strain ssb2, stronger effect = lower value",1.01
same,normalized growth,"locus YNL233W, strain BNI4, stronger effect = lower value",1.01
same,normalized growth,"locus YNL248C, strain rpa49, stronger effect = lower value",1.04
same,normalized growth,"locus YNL250W, strain rad50, stronger effect = lower value",1.03
same,normalized growth,"locus YNL271C, strain bni1, stronger effect = lower value",0.996
same,normalized growth,"locus YNL298W, strain CLA4, stronger effect = lower value",1
same,normalized growth,"locus YNL307C, strain MCK1, stronger effect = lower value",0.943
same,normalized growth,"locus YNL322C, strain KRE1 (second series), stronger effect = lower value",1.01
same,normalized growth,"locus YNL322C, strain KRE1, stronger effect = lower value",1
same,normalized growth,"locus YNR049C, strain mso1, stronger effect = lower value",0.984
same,normalized growth,"locus YNR052C, strain pop2, stronger effect = lower value",1.01
same,normalized growth,"locus YOL012C, strain htz1",0.724
same,normalized growth,"locus YOL147C, strain pex11, stronger effect = lower value",1
same,normalized growth,"locus YOR001W, strain rrp6, stronger effect = lower value",1.04
same,normalized growth,"locus YOR061W, strain CKA2, stronger effect = lower value",1.03
same,normalized growth,"locus YOR069W, strain VPS5, stronger effect = lower value",1.01
same,normalized growth,"locus YOR070C, strain gyp1, stronger effect = lower value",1.01
same,normalized growth,"locus YOR080W, strain dia2, stronger effect = lower value",1.02
same,normalized growth,"locus YOR083W, strain WHI5, stronger effect = lower value",1.02
same,normalized growth,"locus YOR106W, strain vam3, stronger effect = lower value",1.01
same,normalized growth,"locus YOR136W, strain idh2, stronger effect = lower value",1.02
same,normalized growth,"locus YOR144C, strain elg1, stronger effect = lower value",0.993
same,normalized growth,"locus YOR184W, strain ser1, stronger effect = lower value",0.852 (active)
same,normalized growth,"locus YOR231W, strain MKK1, stronger effect = lower value",1.04
same,normalized growth,"locus YOR265W, strain rbl2, stronger effect = lower value",1.02
same,normalized growth,"locus YOR270C, strain vph1, stronger effect = lower value",0.851
same,normalized growth,"locus YOR290C, strain snf2, stronger effect = lower value",0.977
same,normalized growth,"locus YOR316C, strain cot1, stronger effect = lower value",1
same,normalized growth,"locus YPL051W, strain arl3, stronger effect = lower value",0.994
same,normalized growth,"locus YPL078C, strain atp4, stronger effect = lower value",0.941
same,normalized growth,"locus YPL106C, strain sse1, stronger effect = lower value",1.07
same,normalized growth,"locus YPL240C, strain hsp82, stronger effect = lower value",0.999
same,normalized growth,"locus YPL256C, strain CLN2, stronger effect = lower value",1.02
same,normalized growth,"locus YPR119W, strain clb2, stronger effect = lower value",0.988
same,normalized growth,"locus YPR141C, strain kar3, stronger effect = lower value",0.971
same,normalized growth,"locus YPR163C, strain tif3, stronger effect = lower value",0.991
same,normalized growth,"locus YPR167C, strain met16, stronger effect = lower value",0.994
same,normalized growth,"strain wtn01, stronger effect = lower value",0.985
